From PubChem BioAssay (Tox21) come the findings set out here.

“And” between values parts separate entries of the source, which are not always exact repeats. Equal entries are not always repeated. Records with an inconclusive call do not appear. A call without a number means that no potency is given here. Where a structure was tested more than once in an assay, its records may differ in their call. The source made the active and inactive calls. Calls come from the whole dose curve; as a rule, active = well fitted cell-killing curve with a large enough effect in the repeat runs; inconclusive = weak or mixed curves; inactive = no such curve, though single readings can be large or run the other way.
Potency is the fitted concentration of half-maximal effect.

A short description of the assay: qHTS assay to identify small molecule antagonists of the androgen receptor (AR) signaling pathway - cell viability counter screen (AID 743033; note: nearly all actives have a fitted effect of over 45% in size). The following applies: AR-bla HEK293 viability, CellTiter-Glo luminescence, 16 h; series mostly up to 58.5 µM. The source says:
National Center for Advancing Translational Sciences [NCATS]
NIH Chemical Genomics Center [NCGC]
U.S. Environmental Protection Agency [EPA]
National Institutes of Environmental Health Sciences [NIEHS]
National Toxicology Program [NTP]
U.S. Food and Drug Administration [FDA]
Androgen receptor (AR), a nuclear hormone receptor, plays a critical role in AR-dependent prostate cancer and other androgen related diseases. Endocrine disrupting chemicals (EDCs) and their interactions with steroid hormone receptors like AR may cause disruption of normal endocrine function as well as interfere with metabolic homeostasis, reproduction, developmental and behavioral functions. To identify the compounds that inhibit AR signaling, GeneBLAzer AR-UAS-bla-GripTite cell line (Invitrogen, Carlsbad, CA, USA) containing a beta-lactamase reporter gene under control of an Upstream Activator Sequence (UAS) stably integrated into HEK293 cells was used to screen the Tox21 10K compound library. The cytotoxicity of the Tox21 compound library against the AR-bla cell line was tested in parallel by measuring the cell viability using CellTiter-Glo assay in the same wells.
Tox21 Assay Protocol Summary:
AR-bla cells were dispensed at 2,000 cells/5 uL of assay medium per well into black wall/clear-bottom 1536-well plates using a Multidrop Combi (ThermoFisher Scientific, Waltham, MA) dispenser. After the assay plates were incubated at a 37C and 5% CO2 for 4 hr, 23 nL of compounds dissolved in DMSO, positive controls or DMSO only was transferred to the assay plate by a Pintool station (Kalypsys, San Diego, CA), followed by addition of 1 uL of agonist (R1881) in culture medium using a Bioraptr Flying Reagent Dispenser (FRD) workstation (Beckman Coulter, Indianapolis, IN, USA). The plates were incubated at a 37C and 5% CO2 for 16 h. After 1 uL of LiveBLAzerTM B/G FRET substrate was added using a Bioraptr FRD, the plates were incubated at room temperature for 2 h and fluorescence intensity was measured by an Envision plate reader (PerkinElmer, Shelton, CT). For cell viability readout that measures cytotoxicity, 4 ul/well of CellTiter-Glo reagent was added into the assay plates using a Bioraptr FRD. After 30 min incubation at room temperature, the luminescence intensity in the plates was measured using a ViewLux (PerkinElmer) plate reader.
In the case of `c1cc(OCC2CO2)ccc1Cc1ccc(OCC2CO2)cc1` (stereo not given), the Potency result was “inactive”.
The value for `CCCCC(CC)COC(=O)Cl` (stereo not given) was “inactive”; that for `NCc1cccnc1` was “inactive”.
With `COC(=O)c1sccc1S(=O)(=O)NC(=O)Nc1nc(C)nc(OC)n1` the entry was “inactive”; with `c1ccc(N=Nc2ccccc2)cc1`, “inactive”.
The value for `CC(C)N(C(=O)SCC(Cl)=C(Cl)Cl)C(C)C` was “inactive”.
Regarding `c1ccc(NNc2ccccc2)cc1`, the Potency entry was “inactive”.
With `CC(C)(OOC(C)(C)c1ccccc1)c1ccccc1` the entry was “inactive”; with `COP(=S)(OC)Oc1cc(Cl)c(Cl)cc1Cl`, “inactive”.
As to `N#CC(Br)Br`, the Potency result is “inactive”.
The value for `CNC(=O)N(C)c1nnc(C(C)(C)C)s1` was “inactive”; that for `CC(C)=CC1C(C(=O)OCc2coc(Cc3ccccc3)c2)C1(C)C` (stereo not given) was “inactive”.
With `NNC(N)=S` the figure was 14.3 µM (active); with `CCCCCCOC(=O)c1ccccc1C(=O)OCCCCCC`, “inactive”; with `C[C@]12CCC(=O)C[C@@H]1CC[C@@H]1[C@@H]2CC[C@]2(C)[C@@H](O)CC[C@@H]12`, “inactive”.
With `Nc1ccc(Cl)c(Cl)c1` the entry was “inactive”; with `CCC(CC)Nc1c([N+](=O)[O-])cc(C)c(C)c1[N+](=O)[O-]`, “inactive”.
In the case of `Cc1cc(Cl)ccc1OCCCC(=O)O`, the Potency entry is “inactive”.
The value for `CC(C)c1ccc(CO)cc1` was “inactive”; that for `CC(O)CCO` (stereo not given) was “inactive”; that for `Nc1ccc(-c2ccc(N)c(N)c2)cc1N` was “inactive”.
For `Cc1ccc2c(c1N)C(=O)c1ccccc1C2=O`, the Potency result is “inactive”.
`CCN(CC)N=O`: the Potency result was “inactive”.
Consider `NC(=S)Nc1ccccc1`, for which the Potency result is “inactive”.
The value for `O=P(Oc1ccccc1)(Oc1ccccc1)Oc1ccccc1` was “inactive”; that for `c1ccc(P(c2ccccc2)c2ccccc2)cc1` was “inactive”; that for `CC(C)C(=O)OCC(C)(C)C(OC(=O)C(C)C)C(C)C` (stereo not given) was “inactive”.
With `N[C@@H](Cc1ccc(N(CCCl)CCCl)cc1)C(=O)O` the entry was “inactive”.
Regarding `CN(C)c1ccc(C(=O)c2ccc(N(C)C)cc2)cc1`, the Potency entry was “inactive”.
With `NNC(=S)NN` the entry was “inactive”; with `CCOP(=S)(OCC)O/N=C(\C#N)c1ccccc1`, “inactive”; with `O=C1C=CC(=O)C=C1`, “inactive”.
With `CCC(C)c1cc([N+](=O)[O-])cc([N+](=O)[O-])c1O` (stereo not given) the entry was “inactive and 19.5 µM (active)”.
On to `O=S(=O)(Oc1ccc(Cl)cc1)c1ccc(Cl)cc1`, for which the Potency entry is “inactive”.
The value for `Oc1c(Cl)c(Cl)c(Cl)c(Cl)c1Cl` was 21.4 µM (active).
On to `CCC(C)(C)c1ccc(O)cc1`, for which the Potency entry is “inactive”.
The value for `Oc1ccc(-c2ccccc2)cc1` was “inactive”; that for `CCOC(=O)C(C)OC(=O)c1cc(Oc2ccc(C(F)(F)F)cc2Cl)ccc1[N+](=O)[O-]` (stereo not given) was “inactive”; that for `CN(C)C(=O)Nc1ccc(Cl)cc1` was “inactive”.
With `CCN(CC)C(=O)SCc1ccc(Cl)cc1` the entry was “inactive”.
